# Activity calls are given as the source filed them. How the source made its calls: active means hit-call score of the fitted dose curve at least 0.9, where 1 is the maximum; inactive means score below 0.9.
# Test: ATG_GATA_CIS: Attagene CIS-FACTORIAL HepG2 Assay for human GATA Binding Protein (AID 2282944)
# Details: HepG2 GATA cis-element reporter, Attagene multiplex mRNA; actives raise or lower the signal
# Experimental: ATG_CIS is a cell-based, multiplexed-readout assay that uses HepG2, a human liver cell line, with measurements taken at 24 hours after chemical dosing in a 24-well plate.ATG_GATA_CIS is one of 52 assay component(s) measured or calculated from the ATG_CIS assay. It is designed to make measurements of mRNA induction, a form of inducible reporter, as detected with fluorescence intensity signals by Reverse transcription polymerase chain reaction (RT-PCR) and Capillary electrophoresis technology.Data from the assay component ATG_GATA_CIS was analyzed into 1 assay endpoint. This assay endpoint, ATG_GATA_CIS, was analyzed with bidirectional fitting relative to DMSO as the negative control and baseline of activity. Using a type of inducible reporter, measures of mRNA for gain or loss-of-signal activity can be used to understand the reporter gene at the transcription factor-level as they relate to the gene GATA1. Furthermore, this assay endpoint can be referred to as a primary readout, because this assay has produced multiple assay endpoints where this one serves a reporter gene function. To generalize the intended target to other relatable targets, this assay endpoint is annotated to the dna binding intended target family, where the subfamily is GATA proteins.
# Human liver HepG2 cells are transiently transfected with multiple reporter transcription units (MRTUs) in 6-well plates using FuGene 6 reagent (Roche; 3 ml FuGene/1 mg DNA). The MRTU constructs are regulated by a cis-regulating element (promoter). […] A major difference between the CIS and TRANS system is that in CIS activities of endogenous TFs are measured, whereas the TRANS assay evaluates changes in activities of exogenous, chimeric NR-Gal4 proteins. […] At the end of 24 hour incubation, total RNA was isolated using TriZol reagent (Invitrogen). The isolated RNA is then reverse-transcribed using oligo(dT) primer and Mo-MLV reverse transcriptase (Invitrogen) with DNAse I (Ambion) treatment for 30 min. The one-tenth of the produced cDNA was amplified by PCR using Taq DNA polymerase (Invitrogen) and two reporter sequence-specific primers. The PCR products were fluorescently labeled by primer extension with 6-arboxyfluorescein (6-FAM) 5'-labeled reporter sequence-specific primer (2 min at 95 C, 20 s at 68 C and 10 min at 72 C) and these products were digested with 5U of HpaI (New England Biolabs) for 2h at 37 C. The fragments were purified using Qiaquick PCR columns (Qiagen), analyzed on an ABI 3130xL genetic analyzer (Applied Biosystems) with peak positions identified by using a set of X-rhodamine (ROX)-labeled MapMarker1000 molecular weight standards (BioVentures). The raw capillary electrophoresis data was processed using Attagraph software (Attagene).
SMILES,outcome,AC50
C=C(C)C1CCC(C)CC1O (stereo not given),inactive,
Cc1ccc2ccccc2n1,inactive,
CC(C)=CCC/C(C)=C/COC=O,inactive,
C=CC(C)(CCC=C(C)C)OC=O (stereo not given),inactive,
CCC(O)CO (stereo not given),inactive,
O=c1oc(=O)c2cc3c(=O)oc(=O)c3cc12,inactive,
CCCCC[Si](OCC)(OCC)OCC,inactive,
C=CC[N+](C)(C)CC=C,inactive,
Nc1cc(Cl)c(O)c(Cl)c1,inactive,
OC1C(O)C(O)C(O)C(O)C1O (stereo not given),inactive,
O=C1OC2(c3cc(Br)c(O)c(Br)c3Oc3c2cc(Br)c(O)c3Br)c2c(Cl)c(Cl)c(Cl)c(Cl)c21,inactive,
O=c1[nH]nnc2ccccc12,inactive,
C=COCCOCCOCCOC=C,inactive,
Cc1ccc(Nc2ccc(O)c3c2C(=O)c2ccccc2C3=O)cc1,inactive,
Cc1c(N(C)C)c(=O)n(-c2ccccc2)n1C,inactive,
CC(C)c1ccc(C(C)C)cc1,inactive,
CCCCCCCCCOC(C)=O,inactive,
CC(=O)O[C@H](CC(=O)[O-])C[N+](C)(C)C,inactive,
c1cc(C(c2ccc(OCC3CO3)cc2)c2ccc(OCC3CO3)cc2)ccc1OCC1CO1 (stereo not given),,180 µM (active)
Cc1ccc(C(C)C)cc1O,inactive,

SMILES,outcome,AC50
CC1COc2ccccc2N1C(=O)C(Cl)Cl (stereo not given),inactive,
CC(=O)O[C@]1(C(C)=O)CC[C@H]2[C@@H]3C[C@H](C)C4=CC(=O)CC[C@]4(C)[C@H]3CC[C@@]21C,inactive,
O=C(Nc1ccccc1)c1cc([N+](=O)[O-])ccc1Cl,inactive,
CC1CCC(C(C)(C)O)CC1 (stereo not given),inactive,
O=C=NC1CCC(CC2CCC(N=C=O)CC2)CC1 (stereo not given),inactive,
CCCCCC(=O)OCCc1ccccc1,inactive,
COc1cc(C=O)ccc1OC(=O)C(C)C,inactive,
CC(=O)Nc1ccc(CC(=O)O)cc1,inactive,
CCCCCCCCCCCCCCCCCC(=O)OCC(CC)CCCC (stereo not given),inactive,
CC(C)c1cccc(O)c1,inactive,
CC(CN1c2ccccc2Sc2ccccc21)N(C)C (stereo not given),inactive,
CC(C)C1CCC(O)CC1 (stereo not given),inactive,
N#Cc1ccccc1,inactive,
O=C1CCCCCCCCCCCCCCO1,inactive,
C=C[Si](OCC)(OCC)OCC,inactive,
CC(C)C[C@H]1C(=O)N2CCC[C@H]2[C@]2(O)O[C@](NC(=O)[C@@H]3C=C4c5cccc6[nH]c(Br)c(c56)C[C@H]4N(C)C3)(C(C)C)C(=O)N12,inactive,
CCCC(=O)c1cc(O)c(O)cc1O,inactive,
Cc1cccc(C)c1[N+](=O)[O-],inactive,
CCCCCCCCC,inactive,
CC1(C)CCC(C)(C)c2cc(C(=O)Nc3ccc(C(=O)O)cc3)ccc21,inactive,
